Experimental data from article PMC12820563, “FoxP3 forms a head-to-head dimer in vivo and stabilizes its multimerization on adjacent microsatellites”.
Over roughly 16,000 sequences, “rpm ratio (pull-down/input)” has its median near 0.5; the highest 2% begin near 5.5. This is one part of a sample in which the highest values are shown more often than they occur.

molecular target: T1, MBP-FoxP3dN (Mus musculus, UniProt Q99JB6 188-423); assay: PD-seq (MBP pull-down with sequencing); 20 mM Tris-HCl pH 7.5, 100 mM NaCl, 1.5 mM MgCl2, 0.4 uM protein, 0.1 uM dsDNA library, 30 min, room temperature, amylose pull-down; high values mean tight binding; settings: protein: recombinant; tags: His6-MBP; chain copies: 2; dsDNA, one strand shown
T1 sequence: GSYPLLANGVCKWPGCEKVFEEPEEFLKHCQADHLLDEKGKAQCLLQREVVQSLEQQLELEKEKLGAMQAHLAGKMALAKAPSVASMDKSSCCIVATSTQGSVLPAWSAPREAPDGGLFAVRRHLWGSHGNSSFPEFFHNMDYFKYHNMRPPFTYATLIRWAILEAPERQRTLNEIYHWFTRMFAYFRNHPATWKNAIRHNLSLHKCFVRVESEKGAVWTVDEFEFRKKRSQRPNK
Summary of the method: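 Binding is given as reads-per-million enrichment, pull-down over input, with replicates pooled. The bait was an N-terminus-lacking mouse FoxP3 or FoxP1 fragment with a His6-MBP tag, expressed in E. coli and used at 0.4 µM with 0.1 µM Klenow-filled degenerate double-stranded DNA library for 30 min at room temperature in Tris pH 7.5 buffer with NaCl and MgCl2. Amylose resin pull-down with three washes was followed by proteinase K release, PCR barcoding and Illumina sequencing.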

Sequence	binding signal
GATGATTGTTCTCCCAGCTGATGAATTGTTTGCCTCGAGTAAACAAATTTTCCTAATCTTTCTGTTCAAGCGCCATCTAC	5.67 RPM ratio (pull-down/input)
GATGATTGTTCTCCCAGCTGATGAATTTGTTTCGTCGAGTAAACAAATTTTCCTAATCTTTCTGTTCAAGCGCCATCTAC	5.96 RPM ratio (pull-down/input)
GATGATTGTTCTCCCAGCTGATGAATTTTTGCATTCGAGTAAACAAATTTTCCTAATCTTTCTGTTCAAGCGCCATCTAC	6.58 RPM ratio (pull-down/input)
GATGATTGTTCTCCCAGCTGATGAATTGTGTTGATCGAGTAAACAAATTTTCCTAATCTTTCTGTTCAAGCGCCATCTAC	7.06 RPM ratio (pull-down/input)
GATGATTGTTCTCCCAGCTGATGAATTCTAGCCTTCGAGTAAACAAATTTTCCTAATCTTTCTGTTCAAGCGCCATCTAC	1.89 RPM ratio (pull-down/input)
GATGATTGTTCTCCCAGCTGATGAATTACTGGGGTCGAGTAAACAAATTTTCCTAATCTTTCTGTTCAAGCGCCATCTAC	0.231 RPM ratio (pull-down/input)
GATGATTGTTCTCCCAGCTGATGAATTGAGACACTCGAGTAAACAAATTTTCCTAATCTTTCTGTTCAAGCGCCATCTAC	1.41 RPM ratio (pull-down/input)
GATGATTGTTCTCCCAGCTGATGAATTAGCTTCTTCGAGTAAACAAATTTTCCTAATCTTTCTGTTCAAGCGCCATCTAC	0.901 RPM ratio (pull-down/input)
GATGATTGTTCTCCCAGCTGATGAATTCCCTGCATCGAGTAAACAAATTTTCCTAATCTTTCTGTTCAAGCGCCATCTAC	0.746 RPM ratio (pull-down/input)
GATGATTGTTCTCCCAGCTGATGAATTACACATATCGAGTAAACAAATTTTCCTAATCTTTCTGTTCAAGCGCCATCTAC	0.87 RPM ratio (pull-down/input)
GATGATTGTTCTCCCAGCTGATGAATTTAATACATCGAGTAAACAAATTTTCCTAATCTTTCTGTTCAAGCGCCATCTAC	0.619 RPM ratio (pull-down/input)
GATGATTGTTCTCCCAGCTGATGAATTGTCTTACTCGAGTAAACAAATTTTCCTAATCTTTCTGTTCAAGCGCCATCTAC	0.469 RPM ratio (pull-down/input)
GATGATTGTTCTCCCAGCTGATGAATTTTGCTTCTCGAGTAAACAAATTTTCCTAATCTTTCTGTTCAAGCGCCATCTAC	2.58 RPM ratio (pull-down/input)
GATGATTGTTCTCCCAGCTGATGAATTTATTGTGTCGAGTAAACAAATTTTCCTAATCTTTCTGTTCAAGCGCCATCTAC	6.95 RPM ratio (pull-down/input)
GATGATTGTTCTCCCAGCTGATGAATTTGTTATTTCGAGTAAACAAATTTTCCTAATCTTTCTGTTCAAGCGCCATCTAC	7.62 RPM ratio (pull-down/input)
GATGATTGTTCTCCCAGCTGATGAATTGCCCTCCTCGAGTAAACAAATTTTCCTAATCTTTCTGTTCAAGCGCCATCTAC	0.471 RPM ratio (pull-down/input)
GATGATTGTTCTCCCAGCTGATGAATTATTCCATTCGAGTAAACAAATTTTCCTAATCTTTCTGTTCAAGCGCCATCTAC	0.434 RPM ratio (pull-down/input)
GATGATTGTTCTCCCAGCTGATGAATTAAATGCATCGAGTAAACAAATTTTCCTAATCTTTCTGTTCAAGCGCCATCTAC	2.36 RPM ratio (pull-down/input)
GATGATTGTTCTCCCAGCTGATGAATTTGTAATATCGAGTAAACAAATTTTCCTAATCTTTCTGTTCAAGCGCCATCTAC	1.95 RPM ratio (pull-down/input)
GATGATTGTTCTCCCAGCTGATGAATTCTGTTTGTCGAGTAAACAAATTTTCCTAATCTTTCTGTTCAAGCGCCATCTAC	6.99 RPM ratio (pull-down/input)
GATGATTGTTCTCCCAGCTGATGAATTCTGTATCTCGAGTAAACAAATTTTCCTAATCTTTCTGTTCAAGCGCCATCTAC	4.93 RPM ratio (pull-down/input)

Sequence	binding signal
GATGATTGTTCTCCCAGCTGATGAATTTGTAGTATCGAGTAAACAAATTTTCCTAATCTTTCTGTTCAAGCGCCATCTAC	5.7 RPM ratio (pull-down/input)
GATGATTGTTCTCCCAGCTGATGAATTGTATATTTCGAGTAAACAAATTTTCCTAATCTTTCTGTTCAAGCGCCATCTAC	3.17 RPM ratio (pull-down/input)
GATGATTGTTCTCCCAGCTGATGAATTTCGCAATTCGAGTAAACAAATTTTCCTAATCTTTCTGTTCAAGCGCCATCTAC	4.55 RPM ratio (pull-down/input)
GATGATTGTTCTCCCAGCTGATGAATTTGATTGGTCGAGTAAACAAATTTTCCTAATCTTTCTGTTCAAGCGCCATCTAC	5.03 RPM ratio (pull-down/input)
GATGATTGTTCTCCCAGCTGATGAATTGTGTAATTCGAGTAAACAAATTTTCCTAATCTTTCTGTTCAAGCGCCATCTAC	3.19 RPM ratio (pull-down/input)
GATGATTGTTCTCCCAGCTGATGAATTCTCTGCCTCGAGTAAACAAATTTTCCTAATCTTTCTGTTCAAGCGCCATCTAC	0.284 RPM ratio (pull-down/input)
GATGATTGTTCTCCCAGCTGATGAATTTATTTGGTCGAGTAAACAAATTTTCCTAATCTTTCTGTTCAAGCGCCATCTAC	6.15 RPM ratio (pull-down/input)
GATGATTGTTCTCCCAGCTGATGAATTATCAGGCTCGAGTAAACAAATTTTCCTAATCTTTCTGTTCAAGCGCCATCTAC	0.299 RPM ratio (pull-down/input)
GATGATTGTTCTCCCAGCTGATGAATTTCGGTGCTCGAGTAAACAAATTTTCCTAATCTTTCTGTTCAAGCGCCATCTAC	0.541 RPM ratio (pull-down/input)
GATGATTGTTCTCCCAGCTGATGAATTGAAGCATTCGAGTAAACAAATTTTCCTAATCTTTCTGTTCAAGCGCCATCTAC	4.38 RPM ratio (pull-down/input)
GATGATTGTTCTCCCAGCTGATGAATTATGATTGTCGAGTAAACAAATTTTCCTAATCTTTCTGTTCAAGCGCCATCTAC	4.27 RPM ratio (pull-down/input)
GATGATTGTTCTCCCAGCTGATGAATTCGGAACGTCGAGTAAACAAATTTTCCTAATCTTTCTGTTCAAGCGCCATCTAC	0.297 RPM ratio (pull-down/input)
GATGATTGTTCTCCCAGCTGATGAATTTGGTGAGTCGAGTAAACAAATTTTCCTAATCTTTCTGTTCAAGCGCCATCTAC	0.814 RPM ratio (pull-down/input)
GATGATTGTTCTCCCAGCTGATGAATTTTGCGTGTCGAGTAAACAAATTTTCCTAATCTTTCTGTTCAAGCGCCATCTAC	5.56 RPM ratio (pull-down/input)
GATGATTGTTCTCCCAGCTGATGAATTGGAGTACTCGAGTAAACAAATTTTCCTAATCTTTCTGTTCAAGCGCCATCTAC	0.523 RPM ratio (pull-down/input)
GATGATTGTTCTCCCAGCTGATGAATTGTATATCTCGAGTAAACAAATTTTCCTAATCTTTCTGTTCAAGCGCCATCTAC	3.03 RPM ratio (pull-down/input)
GATGATTGTTCTCCCAGCTGATGAATTTTCTGTGTCGAGTAAACAAATTTTCCTAATCTTTCTGTTCAAGCGCCATCTAC	0.415 RPM ratio (pull-down/input)
GATGATTGTTCTCCCAGCTGATGAATTTCGCGAGTCGAGTAAACAAATTTTCCTAATCTTTCTGTTCAAGCGCCATCTAC	0.675 RPM ratio (pull-down/input)
GATGATTGTTCTCCCAGCTGATGAATTTGTTGGCTCGAGTAAACAAATTTTCCTAATCTTTCTGTTCAAGCGCCATCTAC	7 RPM ratio (pull-down/input)
GATGATTGTTCTCCCAGCTGATGAATTATATGCCTCGAGTAAACAAATTTTCCTAATCTTTCTGTTCAAGCGCCATCTAC	0.913 RPM ratio (pull-down/input)
GATGATTGTTCTCCCAGCTGATGAATTCTATATATCGAGTAAACAAATTTTCCTAATCTTTCTGTTCAAGCGCCATCTAC	1.18 RPM ratio (pull-down/input)

Sequence	binding signal
GATGATTGTTCTCCCAGCTGATGAATTGTCTGTGTCGAGTAAACAAATTTTCCTAATCTTTCTGTTCAAGCGCCATCTAC	0.563 RPM ratio (pull-down/input)
GATGATTGTTCTCCCAGCTGATGAATTTATTTGCTCGAGTAAACAAATTTTCCTAATCTTTCTGTTCAAGCGCCATCTAC	6.11 RPM ratio (pull-down/input)
GATGATTGTTCTCCCAGCTGATGAATTCATGATGTCGAGTAAACAAATTTTCCTAATCTTTCTGTTCAAGCGCCATCTAC	0.987 RPM ratio (pull-down/input)
GATGATTGTTCTCCCAGCTGATGAATTATAACCGTCGAGTAAACAAATTTTCCTAATCTTTCTGTTCAAGCGCCATCTAC	0.364 RPM ratio (pull-down/input)
GATGATTGTTCTCCCAGCTGATGAATTCTGCCTCTCGAGTAAACAAATTTTCCTAATCTTTCTGTTCAAGCGCCATCTAC	5.87 RPM ratio (pull-down/input)
GATGATTGTTCTCCCAGCTGATGAATTCACAGCATCGAGTAAACAAATTTTCCTAATCTTTCTGTTCAAGCGCCATCTAC	0.801 RPM ratio (pull-down/input)
GATGATTGTTCTCCCAGCTGATGAATTCTCTACTTCGAGTAAACAAATTTTCCTAATCTTTCTGTTCAAGCGCCATCTAC	0.233 RPM ratio (pull-down/input)
GATGATTGTTCTCCCAGCTGATGAATTGGTTATGTCGAGTAAACAAATTTTCCTAATCTTTCTGTTCAAGCGCCATCTAC	2.38 RPM ratio (pull-down/input)
GATGATTGTTCTCCCAGCTGATGAATTCAGTTCGTCGAGTAAACAAATTTTCCTAATCTTTCTGTTCAAGCGCCATCTAC	0.758 RPM ratio (pull-down/input)
GATGATTGTTCTCCCAGCTGATGAATTCTCCATGTCGAGTAAACAAATTTTCCTAATCTTTCTGTTCAAGCGCCATCTAC	0.249 RPM ratio (pull-down/input)
GATGATTGTTCTCCCAGCTGATGAATTTTCGGCATCGAGTAAACAAATTTTCCTAATCTTTCTGTTCAAGCGCCATCTAC	0.816 RPM ratio (pull-down/input)
GATGATTGTTCTCCCAGCTGATGAATTGCTTTTGTCGAGTAAACAAATTTTCCTAATCTTTCTGTTCAAGCGCCATCTAC	1.51 RPM ratio (pull-down/input)
GATGATTGTTCTCCCAGCTGATGAATTCTTAATCTCGAGTAAACAAATTTTCCTAATCTTTCTGTTCAAGCGCCATCTAC	0.28 RPM ratio (pull-down/input)
GATGATTGTTCTCCCAGCTGATGAATTTGCGAATTCGAGTAAACAAATTTTCCTAATCTTTCTGTTCAAGCGCCATCTAC	1.18 RPM ratio (pull-down/input)
GATGATTGTTCTCCCAGCTGATGAATTTCAGCATTCGAGTAAACAAATTTTCCTAATCTTTCTGTTCAAGCGCCATCTAC	4.99 RPM ratio (pull-down/input)
GATGATTGTTCTCCCAGCTGATGAATTCGTTTCCTCGAGTAAACAAATTTTCCTAATCTTTCTGTTCAAGCGCCATCTAC	1.76 RPM ratio (pull-down/input)
GATGATTGTTCTCCCAGCTGATGAATTAAGCAGCTCGAGTAAACAAATTTTCCTAATCTTTCTGTTCAAGCGCCATCTAC	1.33 RPM ratio (pull-down/input)
GATGATTGTTCTCCCAGCTGATGAATTAGGCAGCTCGAGTAAACAAATTTTCCTAATCTTTCTGTTCAAGCGCCATCTAC	1.13 RPM ratio (pull-down/input)
GATGATTGTTCTCCCAGCTGATGAATTAGTAGTTTCGAGTAAACAAATTTTCCTAATCTTTCTGTTCAAGCGCCATCTAC	1.93 RPM ratio (pull-down/input)
GATGATTGTTCTCCCAGCTGATGAATTCGCGGAGTCGAGTAAACAAATTTTCCTAATCTTTCTGTTCAAGCGCCATCTAC	0.23 RPM ratio (pull-down/input)
GATGATTGTTCTCCCAGCTGATGAATTGTCCTACTCGAGTAAACAAATTTTCCTAATCTTTCTGTTCAAGCGCCATCTAC	0.368 RPM ratio (pull-down/input)
